# Where a name gives a salt, the structure may show the parent alone. The campaign covered roughly 1,500 compounds. About 30 (2%) showed activity. This is one part of a sample in which actives are shown more often than they occur.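 Rule for the calls: active = robust z-score below -2; a few such results were not called.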
# Tested on: optoTopBP1 Flp-In 293 T-REx (HEK293) cells
# Experiment: light-induced TopBP1 condensate (nuclear foci) count, plate-normalised robust z-score vs non-control wells; higher = more TopBP1 condensates (negative = condensation inhibitor), active = hit call of the paper
# Settings: 10 µM; incubation time 2 h
row,SMILES,light-induced TopBP1 condensate (z-score)
1,Cc1ccc(C(=O)c2cc(O)c(O)c([N+](=O)[O-])c2)cc1 [Tolcapone],-0.692 (inactive)
2,CC(=O)OCC(=O)[C@@]1(O)CC[C@H]2[C@@H]3CCC4=CC(=O)C=C[C@]4(C)[C@@]3(F)[C@@H](O)C[C@@]21C [Isoflupredone acetate],0.491 (inactive)
3,C[C@H]1[C@@H](O)O[C@@H]2O[C@@]3(C)CC[C@H]4[C@H](C)CC[C@@H]1[C@@]24OO3 [Artenimol],0.222 (inactive)
4,CN(C)C(=O)COC(=O)Cc1ccc(OC(=O)c2ccc(NC(=N)N)cc2)cc1 [Camostat mesylate],-0.369 (inactive)
5,N#Cc1cc(NC(=O)C(=O)O)c(Cl)c(NC(=O)C(=O)O)c1 [Lodoxamide],0.686 (inactive)
6,CC[N+]1(CC)CCC(=C(c2ccccc2)c2ccccc2)C1C (configuration not stated) [Prifinium Bromide],1.11 (inactive)
7,CC(=O)OC[C@H]1O[C@@H](n2ncc(=O)[nH]c2=O)[C@H](OC(C)=O)[C@@H]1OC(C)=O [Azaribine],0.84 (inactive)
8,CN1CCCCC1CCN1c2ccccc2Sc2ccc([S+](C)[O-])cc21 (configuration not stated) [Mesoridazine besylate],0.412 (inactive)
9,N=c1ccn2c(n1)O[C@H]1[C@H](O)[C@@H](CO)O[C@H]12 [Ancitabine hydrochloride],-2.02 (active)
10,CC(C)c1ccc2oc3nc(N)c(C(=O)O)cc3c(=O)c2c1 [Amlexanox],-0.968 (inactive)
11,COc1c(O)cc2c(c1O)[C@@H]1O[C@H](CO)[C@@H](O)[C@H](O)[C@H]1OC2=O [Bergenin],-0.755 (inactive)
12,Clc1ccc(C(Cn2ccnc2)OCc2c(Cl)cccc2Cl)c(Cl)c1 (configuration not stated) [Isoconazole],0.803 (inactive)
13,CN(c1nccc(=O)[nH]1)C1CCN(c2nc3ccccc3n2Cc2ccc(F)cc2)CC1 [Mizolastine],-0.786 (inactive)
14,C[C@H](NCc1ccc(OCc2cccc(F)c2)cc1)C(N)=O [Safinamide],-0.127 (inactive)
15,O=C(c1cc(O)c(O)c(O)c1)c1ccc(O)c(O)c1O [Exifone],0.683 (inactive)
16,COc1cc(/C=C/C(=O)N2CCN(CC(=O)N3CCCC3)CC2)cc(OC)c1OC [Cinepazide maleate],-0.187 (inactive)
17,CCN1CCN(Cc2ccc(Nc3ncc(F)c(-c4cc(F)c5nc(C)n(C(C)C)c5c4)n3)nc2)CC1 [Abemaciclib],-0.486 (inactive)
18,CCCCC(CC)CNC(=N)NC(=N)NCCCCCCNC(=N)NC(=N)NCC(CC)CCCC (stereo not drawn) [Alexidine dihydrochloride],-0.446 (inactive)
19,Cc1nccn1CC1CCc2c(c3ccccc3n2C)C1=O (stereo not drawn) [Ondansetron Hydrochloride],1.05 (inactive)
20,CNCC[C@@H](Oc1cccc2ccccc12)c1cccs1 [(R)-Duloxetine hydrochloride],-1.75 (inactive)
21,Nc1ncn(C2OC(CO)C(O)C2O)c(=O)n1 (stereo not drawn) [Azacytidine-5],0.0662 (inactive)
22,CCCCCOC(=O)Nc1nc(=O)n([C@@H]2O[C@H](C)[C@@H](O)[C@H]2O)cc1F [Capecitabine],0.43 (inactive)
23,COC(=O)Nc1nc2cc(C(=O)c3ccc(F)cc3)ccc2[nH]1 [Flubendazol],-2.01 (active)
24,Oc1c(I)cc(Cl)c2cccnc12 [Clioquinol],-0.446 (inactive)

row,SMILES,light-induced TopBP1 condensate (z-score)
1,COc1cc([S+](C)[O-])ccc1-c1nc2cccnc2[nH]1 (stereo not drawn) [Sulmazole],1.19 (inactive)
2,O=C1CN2Cc3c(ccc(Cl)c3Cl)N=C2N1 [Anagrelide],-0.566 (inactive)
3,C[C@H]1[C@H](OC(=O)CCC(=O)O)O[C@@H]2O[C@@]3(C)CC[C@H]4[C@H](C)CC[C@@H]1[C@@]24OO3 [Artesunate],-0.0235 (inactive)
4,CNCC[C@@H](Oc1ccccc1C)c1ccccc1 [Tomoxetine hydrochloride],-1.4 (inactive)
5,C[C@H](O)[C@H](O)[C@H]1CNc2[nH]c(N)nc(=O)c2N1 [Sapropterin dihydrochloride],0.574 (inactive)
6,OC(CNCC(O)C1CCc2cc(F)ccc2O1)C1CCc2cc(F)ccc2O1 (configuration not stated) [Nebivolol hydrochloride],-0.227 (inactive)
7,CC(C)(C)C(=O)OCOC(=O)[C@@H]1N2C(=O)[C@@H](/N=C/N3CCCCCC3)[C@H]2SC1(C)C [Pivmecillinam hydrochloride],0.64 (inactive)
8,Cc1ncc([N+](=O)[O-])n1CC(C)O (configuration not stated) [Secnidazole],0.994 (inactive)
9,NC[C@@H]1O[C@@H](O[C@H]2[C@H](O)[C@@H](O[C@H]3O[C@H](CO)[C@@H](O)[C@H](N)[C@H]3O)[C@H](N)C[C@@H]2N)[C@@H](O)[C@H](O)[C@H]1O [Kanamycin A sulfate],0.0568 (inactive)
10,CCN(CC)CCCC(C)Nc1ccnc2cc(Cl)ccc12 (configuration not stated) [Chloroquine diphosphate],-0.187 (inactive)
11,O=C(Oc1cccc2cccnc12)c1ccccc1 [Benzoxiquine],-0.428 (inactive)
12,CN(C)CCOC1=Cc2ccccc2Sc2ccc(Cl)cc21 [Zotepine],0.612 (inactive)
13,CCOC(=O)c1c(N)sc2c1CCN(Cc1ccccc1)C2 [Tinoridine hydrochloride],0.308 (inactive)
14,CCCOc1ccc2[nH]c(NC(=O)OC)nc2c1 [Oxibendazol],-3.01 (active)
15,CCOc1ccccc1OCCN[C@H](C)Cc1ccc(OC)c(S(N)(=O)=O)c1 [(R)-Tamsulosin hydrochloride],0.258 (inactive)
16,CN(C)C(=N)NC(=N)N [Metformin hydrochloride],-0.726 (inactive)
17,CC(N)C12CC3CC(CC(C3)C1)C2 (stereo not drawn) [Rimantadine Hydrochloride],-0.685 (inactive)
18,CC(C)[C@H](N)C(=O)OCC(CO)OCn1cnc2c(=O)nc(N)[nH]c21 (stereo partly drawn) [Valganciclovir hydrochloride],0.111 (inactive)
19,CC(=O)[C@@]1(O)CC[C@H]2[C@@H]3C[C@H](C)C4=CC(=O)C=C[C@]4(C)[C@@]3(F)[C@@H](O)C[C@@]21C [Fluorometholone],-0.232 (inactive)
20,CC[N+](C)(CC)CCOC(=O)C1c2ccccc2Oc2ccccc21 [Methantheline bromide],0.691 (inactive)
21,OC[C@H]1O[C@@H](c2ccc(Cl)c(Cc3ccc(O[C@H]4CCOC4)cc3)c2)[C@H](O)[C@@H](O)[C@@H]1O [Empagliflozin],0.47 (inactive)
22,CC(C)(CO)C(O)C(=O)NCCCO (configuration not stated) [Panthenol (D)],0.585 (inactive)
23,OCCOCCN1CCN(C2=Nc3ccccc3Sc3ccccc32)CC1 [Quetiapine hemifumarate],0.443 (inactive)
